Measured values from PubChem BioAssay (NCATS).
Results filed as inconclusive are left out. The source made the active and inactive calls. Calls follow the shape of the dose curve; as a rule, active = well fitted inhibition curve with a large enough effect; inconclusive = small, poorly fitted or top-dose-only effect; inactive = flat fitted curve, though single readings scatter.

Test system: CP203
Test: qHTS profiling for inhibitors of Plasmodium falciparum proliferation (AID 504749); also: nearly all actives have a fitted effect of over 60% in size;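 as to activity, negative = inhibition: 0% = DMSO vehicle and full inhibition = artemisinin control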
Conditions: P. falciparum in erythrocytes, SYBR Green DNA, 72 h; series mostly up to 28.7 µM; activity, negative = inhibition: at the top concentration
Summary of the method: (§1)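 In a 72 h erythrocytic culture (37 C, humidified, 5% CO2) at 2.5% hematocrit and 0.3% starting parasitemia, compounds were tested; SYBR Green I in detergent lysis buffer stained parasite DNA overnight.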
Potency is read from the fitted curve at half-maximal effect.

Compound | activity, negative = inhibition | Potency
Cc1cc(O)c2ccccc2c1O | -14.2% (inactive) | 
CN1[C@@H]2CC[C@H]1CC(OC(=O)C(CO)c1ccccc1)C2 (stereo partly specified) | 1.43% (inactive) | 
CCCSc1ccc2nc(NC(=O)OC)[nH]c2c1 | -9.39% [at 12.8 µM] (inactive) | 
O=C(O)[C@H](CC(=O)N1C[C@H]2CCCC[C@H]2C1)Cc1ccccc1 | 6.55% (inactive) | 
C=C(Nc1ccc(OCC)cc1)Nc1ccc(OCC)cc1 |  | inactive
CC(=O)[C@]1(O)Cc2c(O)c3c(c(O)c2[C@@H](O[C@H]2C[C@H](N)[C@H](O)[C@H](C)O2)C1)C(=O)c1c(O)cccc1C3=O |  | 9.53 µM (active)
CC(N)C(=O)OC(C)(C)Cc1ccc(Cl)cc1 (stereo unspecified) |  | 12 µM (active)

Test system: CP211
Test: as above
Conditions: P. falciparum in erythrocytes, SYBR Green DNA, 72 h; series mostly up to 28.7 µM; activity, negative = inhibition: at the top concentration
Summary of the method: as §1

Compound | activity, negative = inhibition | Potency
O=C(OCc1ccccc1)c1ccccc1 | 3.01% (inactive) | 
Nc1ccc(C(=O)O)c(O)c1 | -9.75% (inactive) | 
O=C(/C=C/c1ccccc1)NCCO | -9.85% (inactive) | 
O=C1CN(/N=C/c2ccc(-c3ccc([N+](=O)[O-])cc3)o2)C(=O)N1 | -1.4% (inactive) | 
O=C(O)c1cc(O)c(O)c(O)c1 | -18% (inactive) | 
C[S+](CC[C@H](N)C(=O)O)C[C@H]1O[C@@H](n2cnc3c(N)ncnc32)[C@H](O)[C@@H]1O (stereo partly specified) | 6.14% (inactive) | 
CN1[C@@H](CC(=O)c2ccccc2)CCC[C@H]1C[C@H](O)c1ccccc1 | -25.2% (inactive) | 
CCOC(=O)c1ccccc1O | 8.25% (inactive) | 
COc1cc(/C=C/C(=O)N2CCN(CC(=O)N3CCCC3)CC2)cc(OC)c1OC | 4.3% (inactive) | 
Nc1cc(-c2ccncc2)c[nH]c1=O | 5.13% (inactive) | 
O=C(O)c1ccccc1Nc1cccc(C(F)(F)F)c1 | 6.13% (inactive) | 
CCCC(=O)OC[C@@H](OC(=O)CCC)[C@@H](OC(=O)CCC)[C@H](Cn1c2nc(=O)[nH]c(=O)c-2nc2cc(C)c(C)cc21)OC(=O)CCC | -1.18% (inactive) | 
c1ccc2sc(SN3CCOCC3)nc2c1 | 1.45% (inactive) | 
Clc1ccccc1-c1nc(-c2ccncc2)no1 | -4.12% (inactive) | 
O=C(O)/C=C/C(O)c1ccc(Cl)cc1 (stereo unspecified) | 2.46% (inactive) | 
Oc1c(Br)cc(Br)c2cccnc12 | -1.67% (inactive) | 
Cc1ccc(C(=O)c2ccc(CC(=O)O)n2C)cc1 | 0.982% [at 12.8 µM] (inactive) | 
Cc1cc(O)c2ccccc2c1O | -8.74% (inactive) | 
COc1ccc(-c2cc(=S)ss2)cc1 | -3.05% (inactive) | 
CN1[C@@H]2CC[C@H]1CC(OC(=O)C(CO)c1ccccc1)C2 (stereo partly specified) | 3.83% (inactive) | 
CCCSc1ccc2nc(NC(=O)OC)[nH]c2c1 | -2.19% [at 12.8 µM] (inactive) | 
O=C(O)[C@H](CC(=O)N1C[C@H]2CCCC[C@H]2C1)Cc1ccccc1 | -4.81% (inactive) | 
C=C(Nc1ccc(OCC)cc1)Nc1ccc(OCC)cc1 |  | inactive
CC(=O)[C@]1(O)Cc2c(O)c3c(c(O)c2[C@@H](O[C@H]2C[C@H](N)[C@H](O)[C@H](C)O2)C1)C(=O)c1c(O)cccc1C3=O |  | 10.7 µM (active)
